# Source: ChEMBL document CHEMBL2218924, “A broad activity screen in support of a chemogenomic map for kinase signalling research and drug discovery” (Biochem J, 2013)
# Target: T1, Tyrosine-protein kinase ZAP-70 (Homo sapiens) (UniProt P43403)
# T1 sequence (whole entry): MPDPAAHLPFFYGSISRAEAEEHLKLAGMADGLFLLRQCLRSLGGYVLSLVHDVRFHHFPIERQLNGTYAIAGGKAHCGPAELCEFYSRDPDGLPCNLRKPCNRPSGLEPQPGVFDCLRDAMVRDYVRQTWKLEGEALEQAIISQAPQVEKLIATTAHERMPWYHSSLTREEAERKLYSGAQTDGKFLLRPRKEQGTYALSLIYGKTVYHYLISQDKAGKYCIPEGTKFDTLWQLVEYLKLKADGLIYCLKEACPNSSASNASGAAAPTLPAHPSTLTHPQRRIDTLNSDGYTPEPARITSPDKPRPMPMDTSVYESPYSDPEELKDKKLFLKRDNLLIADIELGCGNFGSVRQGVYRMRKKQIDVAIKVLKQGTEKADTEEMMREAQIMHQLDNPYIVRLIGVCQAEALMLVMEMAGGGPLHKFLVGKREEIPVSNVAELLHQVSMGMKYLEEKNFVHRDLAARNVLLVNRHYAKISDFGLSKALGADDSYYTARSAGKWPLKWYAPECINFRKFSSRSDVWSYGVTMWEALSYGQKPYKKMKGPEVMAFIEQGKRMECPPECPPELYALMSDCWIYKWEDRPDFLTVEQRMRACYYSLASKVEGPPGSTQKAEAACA
# Conditions: at 10 µM
row,SMILES,residual activity [%]
1,O=C1NC(=O)/C(=C/c2ccc3c(c2)OC(F)(F)O3)S1,102
2,CC(C)n1cnc2c(NCc3ccccc3)nc(NCCCO)nc21,119
3,Nc1ccc2ncnc(NCCc3ccc(Oc4ccccc4)cc3)c2c1,108
4,CC(C)c1nn(-c2c(Cl)cccc2Cl)c2nc(Cc3ccc(OCCO)cc3)[nH]c(=O)c12,84
5,CC(C)n1cnc2/c(=N/c3cccc(Cl)c3)nc(NCCO)[nH]c21,117
6,Cc1cc2ncc(-c3ccccc3)nc2cc1C,98
7,O=C1Nc2cc(Br)ccc2/C1=C1/Nc2ccccc2/C1=N\O,95
8,Oc1ccc(Nc2nc(-c3ccc(Cl)cc3)cs2)cc1,130
9,CC(=O)c1ccc(N2CCOCC2)cc1O,86
10,CN(C)CCCn1cc(C2=C(c3c[nH]c4ccccc34)C(=O)NC2=O)c2ccccc21,118
11,CCOc1cc2ncnc(Nc3cccc(Br)c3)c2cc1OCC,119
12,COc1ccc2c(c1)c(C1=C(c3c[nH]c4ccccc34)C(=O)NC1=O)cn2CCCN(C)C,120
13,COc1cc2ncnc(Nc3ccc(O)c(Br)c3)c2cc1OC,105
14,O=C1NC(=O)C(c2cn(CCCn3ccnc3)c3ccccc23)=C1Nc1ccccc1,118
15,O=c1c2ccccc2[nH]c(=S)n1CCN1CCC(=C(c2ccc(F)cc2)c2ccc(F)cc2)CC1,94
16,O=C(Nc1cccc(Nc2cc(Nc3cccc(C(F)(F)F)c3)ncn2)c1)C1CC1,101
17,O=C1c2ccccc2-[n+]2ccc3c([nH]c4ccccc43)c21,132
18,O=C1NC(=O)/C(=C\c2ccc3nccnc3c2)S1,94
